Measured values: PubChem BioAssay AID1159580 (chemical genetic matrix, 2015)
In all, about 5,500 compounds went through this assay and about 2,000 (36%) were called active. Not shown: some 18% with an inconclusive outcome. Rule as the data show it: active = normalized growth mostly below about 0.91 (no sharp cut-off); inconclusive = no clear call, values can overlap the other calls; inactive = mostly above about 0.92. This is one part of the list.

Assay: chemical genetic growth profiling, strain panel (AID 1159580);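 also: tested at 20 µM; growth read once vehicle control cultures reached saturation at 30 °C; 1 = growth at the plate median or of vehicle wells; lower values mean less growth of the strain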
Settings: growth OD

Measured: normalized growth

Fc1ccc(C(c2ccccc2)(c2ccccc2F)n2ccnc2)cc1 (stereo unspecified)
inactive: S. cerevisiae deletion strains, locus YOL012C, strain htz1 0.208
active: S. cerevisiae deletion strains, locus YAL013W, strain DEP1, stronger effect = lower value 0.0872 | S. cerevisiae deletion strains, locus YBR021W, strain FUR4, stronger effect = lower value 0.19 | S. cerevisiae deletion strains, locus YBR229C, strain ROT2, stronger effect = lower value 0.0785 | S. cerevisiae deletion strains, locus YCL029C, strain bik1, stronger effect = lower value 0.0815 | S. cerevisiae deletion strains, locus YDL035C, strain GPR1, stronger effect = lower value 0.0631 | S. cerevisiae deletion strains, locus YDL074C, strain BRE1, stronger effect = lower value 0.147 | S. cerevisiae deletion strains, locus YDL101C, strain DUN1, stronger effect = lower value 0.0698 | S. cerevisiae deletion strains, locus YDL134C, strain PPH21, stronger effect = lower value 0.0588 | S. cerevisiae deletion strains, locus YDL185W, strain tfp1, stronger effect = lower value 0.0581 | S. cerevisiae deletion strains, locus YDL192W, strain arf1, stronger effect = lower value 0.0867 | S. cerevisiae deletion strains, locus YDR101C, strain arx1, stronger effect = lower value 0.0775 | S. cerevisiae deletion strains, locus YDR150W, strain NUM1, stronger effect = lower value 0.0798 | S. cerevisiae deletion strains, locus YDR162C, strain NBP2, stronger effect = lower value 0.0536 | S. cerevisiae deletion strains, locus YDR318W, strain mcm21, stronger effect = lower value 0.082 | S. cerevisiae deletion strains, locus YDR388W, stronger effect = lower value 0.0787 | S. cerevisiae deletion strains, locus YDR502C, strain sam2, stronger effect = lower value 0.079 | S. cerevisiae deletion strains, locus YEL061C, strain CIN8, stronger effect = lower value 0.063 | S. cerevisiae deletion strains, locus YER110C, stronger effect = lower value 0.112 | S. cerevisiae deletion strains, locus YER155C, strain BEM2, stronger effect = lower value 0.097 | S. cerevisiae deletion strains, locus YER167W, strain BCK2, stronger effect = lower value 0.0563 | S. cerevisiae deletion strains, locus YGL078C, strain dbp3, stronger effect = lower value 0.111 | S. cerevisiae deletion strains, locus YGL086W, strain mad1, stronger effect = lower value 0.0673 | S. cerevisiae deletion strains, locus YGL248W, strain PDE1, stronger effect = lower value 0.0531 | S. cerevisiae deletion strains, locus YGR078C, strain PAC10, stronger effect = lower value 0.0703 | S. cerevisiae deletion strains, locus YGR135W, strain pre9, stronger effect = lower value 0.0937 | S. cerevisiae deletion strains, locus YGR229C, strain SMI1, stronger effect = lower value 0.0699 | S. cerevisiae deletion strains, locus YGR252W, strain gcn5, stronger effect = lower value 0.179 | S. cerevisiae deletion strains, locus YHR030C, strain SLT2, stronger effect = lower value 0.0565 | S. cerevisiae deletion strains, locus YHR079C, strain IRE1 (second series), stronger effect = lower value 0.0811 | S. cerevisiae deletion strains, locus YHR094C, strain hxt1, stronger effect = lower value 0.0819 | S. cerevisiae deletion strains, locus YHR129C, strain ARP1, stronger effect = lower value 0.0647 | S. cerevisiae deletion strains, locus YHR200W, strain rpn10, stronger effect = lower value 0.101 | S. cerevisiae deletion strains, locus YIL066C, strain RNR3, stronger effect = lower value 0.054 | S. cerevisiae deletion strains, locus YIL073C, strain SPO22, stronger effect = lower value 0.128 | S. cerevisiae deletion strains, locus YIL125W, strain kgd1, stronger effect = lower value 0.14 | S. cerevisiae deletion strains, locus YIR030C, strain dcg1, stronger effect = lower value 0.0795 | S. cerevisiae deletion strains, locus YJL095W, strain BCK1, stronger effect = lower value 0.0549 | S. cerevisiae deletion strains, locus YJL134W, strain LCB3, stronger effect = lower value 0.0651 | S. cerevisiae deletion strains, locus YJL168C, strain set2, stronger effect = lower value 0.0832 | S. cerevisiae deletion strains, locus YJL187C, strain SWE1 (second series), stronger effect = lower value 0.0603 | S. cerevisiae deletion strains, locus YJR043C, strain POL32, stronger effect = lower value 0.0763 | S. cerevisiae deletion strains, locus YJR075W, strain HOC1, stronger effect = lower value 0.0813 | S. cerevisiae deletion strains, locus YKL009W, strain mrt4, stronger effect = lower value 0.4 | S. cerevisiae deletion strains, locus YKL068W, stronger effect = lower value 0.178 | S. cerevisiae deletion strains, locus YKL085W, strain MDH1 (second series), stronger effect = lower value 0.126 | S. cerevisiae deletion strains, locus YKL085W, strain MDH1, stronger effect = lower value 0.126 | S. cerevisiae deletion strains, locus YKL190W, strain CNB1, stronger effect = lower value 0.0509 | S. cerevisiae deletion strains, locus YKR001C, strain vps1, stronger effect = lower value 0.0897 | S. cerevisiae deletion strains, locus YLR039C, strain RIC1, stronger effect = lower value 0.191 | S. cerevisiae deletion strains, locus YLR058C, strain SHM2, stronger effect = lower value 0.0587 | S. cerevisiae deletion strains, locus YLR102C, strain apc9, stronger effect = lower value 0.0876 | S. cerevisiae deletion strains, locus YLR262C, strain YPT6, stronger effect = lower value 0.23 | S. cerevisiae deletion strains, locus YLR268W, strain sec22, stronger effect = lower value 0.0794 | S. cerevisiae deletion strains, locus YLR330W, strain CHS5, stronger effect = lower value 0.0657 | S. cerevisiae deletion strains, locus YLR342W, strain FKS1 (second series), stronger effect = lower value 0.0856 | S. cerevisiae deletion strains, locus YLR371W, strain rom2, stronger effect = lower value 0.0813 | S. cerevisiae deletion strains, locus YLR418C, strain cdc73, stronger effect = lower value 0.127 | S. cerevisiae deletion strains, locus YML016C, strain PPZ1, stronger effect = lower value 0.0591 | S. cerevisiae deletion strains, locus YML032C, strain rad52, stronger effect = lower value 0.104 | S. cerevisiae deletion strains, locus YML124C, strain tub3, stronger effect = lower value 0.0796 | S. cerevisiae deletion strains, locus YMR078C, strain ctf18, stronger effect = lower value 0.101 | S. cerevisiae deletion strains, locus YMR223W, strain ubp8, stronger effect = lower value 0.0885 | S. cerevisiae deletion strains, locus YMR263W, strain SAP30, stronger effect = lower value 0.108 | S. cerevisiae deletion strains, locus YMR307W, strain GAS1, stronger effect = lower value 0.129 | S. cerevisiae deletion strains, locus YNL067W, strain RPL9B, stronger effect = lower value 0.0623 | S. cerevisiae deletion strains, locus YNL128W, strain TEP1, stronger effect = lower value 0.0794 | S. cerevisiae deletion strains, locus YNL153C, strain GIM3, stronger effect = lower value 0.0592 | S. cerevisiae deletion strains, locus YNL233W, strain BNI4, stronger effect = lower value 0.0673 | S. cerevisiae deletion strains, locus YNL250W, strain rad50, stronger effect = lower value 0.133 | S. cerevisiae deletion strains, locus YNL271C, strain bni1, stronger effect = lower value 0.114 | S. cerevisiae deletion strains, locus YNL298W, strain CLA4, stronger effect = lower value 0.0847 | S. cerevisiae deletion strains, locus YNL307C, strain MCK1, stronger effect = lower value 0.0726 | S. cerevisiae deletion strains, locus YNL322C, strain KRE1, stronger effect = lower value 0.0639 | S. cerevisiae deletion strains, locus YNR052C, strain pop2, stronger effect = lower value 0.0915 | S. cerevisiae deletion strains, locus YOL006C, strain TOP1, stronger effect = lower value 0.104 | S. cerevisiae deletion strains, locus YOL147C, strain pex11, stronger effect = lower value 0.0687 | S. cerevisiae deletion strains, locus YOR061W, strain CKA2, stronger effect = lower value 0.077 | S. cerevisiae deletion strains, locus YOR069W, strain VPS5, stronger effect = lower value 0.0662 | S. cerevisiae deletion strains, locus YOR136W, strain idh2, stronger effect = lower value 0.0938 | S. cerevisiae deletion strains, locus YOR144C, strain elg1, stronger effect = lower value 0.076 | S. cerevisiae deletion strains, locus YOR184W, strain ser1, stronger effect = lower value 0.094 | S. cerevisiae deletion strains, locus YOR316C, strain cot1, stronger effect = lower value 0.0765 | S. cerevisiae deletion strains, locus YPL055C, strain LGE1, stronger effect = lower value 0.0913 | S. cerevisiae deletion strains, locus YPL241C, strain CIN2, stronger effect = lower value 0.0643 | S. cerevisiae deletion strains, locus YPR119W, strain clb2, stronger effect = lower value 0.0897 | S. cerevisiae deletion strains, locus YPR141C, strain kar3, stronger effect = lower value 0.24 | S. cerevisiae deletion strains, locus YPR163C, strain tif3, stronger effect = lower value 0.0819 | S. cerevisiae deletion strains, locus YPR167C, strain met16, stronger effect = lower value 0.0807 | S. cerevisiae deletion strains, strain wtn01, stronger effect = lower value 0.1 | S. cerevisiae strains, strain wild type, stronger effect = lower value 0.0558
